Rows were chosen to be rich in hits. Some 4.7% of all compounds tested hit in one or more screens of this group.
tim10-1 inh = tim10-1 yeast growth inhibition. S. cerevisiae tim10-1 ts strain growth, BacTiter-Glo, 24 h. inhibition, % at 20 µM. hit rate 2.2% among 330,000;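 active = inhibition of at least 40%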;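 also: mutant grown at 25 °C; 0% = DMSO wells with yeast and 100% = wells holding no yeast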
tim23-1 inh = inhibits growth of tim23-1 mutant yeast; S. cerevisiae tim23-1 growth, BacTiter-Glo luminescence, 24 h; inhibition, % at 20 µM; hit rate 1.3% among 330,000; AID 463212;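 active = growth inhibition of the mutant yeast at or above 50%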;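 also: temperature-sensitive mutant grown at 25 °C; plate controls were DMSO-treated mutant yeast for no effect and medium wells lacking yeast for full effect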
TIM10 inh = TIM10 yeast growth inhibition; hit rate 1.4% among 330,000; S. cerevisiae TIM10 strain growth, BacTiter-Glo luminescence, 24 h; inhibition, % at 10 µM;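 active = inhibition of 40% or more at the single tested concentration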;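 also: wild-type TIM10 isogenic control strain grown at permissive 25 °C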
PfHsp90 set2 = reduces growth (ATP signal) of yeast expressing P. falciparum Hsp90; S. cerevisiae expressing PfHsp90, BacTiter-Glo ATP, 48 h; yeast lacking PDR1 and PDR3 efflux regulators; AID 504621; hit rate 0.32% among 310,000; inhibition, % at 9.4 µM;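 active = every replicate shows inhibition above about 80%, whatever the replicate mean, limit read from the data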;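 also: 0% = DMSO neutral controls and 100% = 20 µM radicicol positive controls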
SKKanGAS inh = SKKanGAS growth inhibition; S. pyogenes SKKanGAS, kanamycin growth, BacTiter-Glo, 6 h; AID 1662; hit rate 1.3% among 300,000; inhibition, % at 7.5 µM;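 active = mean replicate score, as percent of positive control median, at least 50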;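 also: strain carries kanamycin resistance gene driven by streptokinase promoter and grows in 40 µg/ml kanamycin; loss of luminescence reflects streptokinase promoter inhibition or plain growth inhibition; 0% = median of DMSO wells and 100% = positive control at its reference dose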
EBI2 block = blocks human EBI2 receptor beta-arrestin signaling. P32249. AID 651636. hit rate 0.81% among 360,000. EBI2 beta-arrestin recruitment, luminescence, 7a,25-OHC stimulated. inhibition, % at 5 µM; in the data active = inhibition above about 38%;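 also: enzyme fragment complementation signal reports receptor beta-arrestin coupling in cells; 0% = agonist plus DMSO wells and 100% = wells without agonist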
Target sequence (P32249 whole entry, looked up, the tested form may be a part): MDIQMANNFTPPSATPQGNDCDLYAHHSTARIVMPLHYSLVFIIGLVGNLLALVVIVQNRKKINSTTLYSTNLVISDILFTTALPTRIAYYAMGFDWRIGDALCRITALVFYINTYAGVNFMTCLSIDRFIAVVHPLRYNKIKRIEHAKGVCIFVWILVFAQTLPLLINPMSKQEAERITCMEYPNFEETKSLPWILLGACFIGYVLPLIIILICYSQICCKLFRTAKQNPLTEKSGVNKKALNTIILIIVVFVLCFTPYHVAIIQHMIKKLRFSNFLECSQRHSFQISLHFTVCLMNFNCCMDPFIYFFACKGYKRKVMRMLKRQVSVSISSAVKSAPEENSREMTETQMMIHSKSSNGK
TIM10 conf = confirmation of TIM10 yeast growth inhibitors; shares compounds with TIM10 inh; S. cerevisiae tim10 strain growth, BacTiter-Glo luminescence, 24 h; inhibition, % at 10 µM; hit rate 63% among 4,600; AID 463215;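 active = inhibition of yeast growth at or above a set limit in either of two replicates at 10 µM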;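 also: this counterscreen used the strain with wild-type TIM10; 0% = yeast with DMSO and 100% = medium wells lacking yeast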
tim23-1 conf = tim23-1 yeast growth inhibition, confirmed | AID 463218 | S. cerevisiae tim23-1 growth, BacTiter-Glo luminescence, 24 h | shares compounds with tim23-1 inh | hit rate 83% among 4,400 | inhibition, % at 20 µM;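 active = inhibition above about 39% in either of two replicate wells at 20 µM, limit read from the data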;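 also: temperature-sensitive tim23-1 mutant grown at 25 °C; 0% = DMSO wells with yeast and 100% = medium wells without yeast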
EBI2 antag conf = confirmation of human EBI2 receptor antagonists | shares compounds with EBI2 block | EBI2 beta-arrestin luminescence, 7a,25-OHC antagonism | inhibition, % at 5 µM | hit rate 29% among 2,400;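 active = inhibition of at least 50%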
EBI2 ag = activates EBI2, counter-screen for EBI2 antagonists. shares compounds with EBI2 block. EBI2-expressing cells, agonist mode, luminescence, 60 min; 0% vehicle, 100% 7α,25-dihydroxycholesterol control. activation, % at 5 µM. 2,400 tested, under 10 active. AID 652000;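 active = activation of at least 50%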
bGal counter = beta-galactosidase inhibition counter-screen | purified beta-galactosidase, luminescent Galacton Star, 15 min | shares compounds with EBI2 block | AID 652176 | hit rate 1% among 2,400 | inhibition, % at 5 µM;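 active = replicate-average signal at least 3 plate SD below neutral wells, shown as high inhibition, flagging enzyme-inhibiting false positives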;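 also: 0% = DMSO wells with enzyme and 100% = wells lacking enzyme; higher means stronger loss of beta-gal luminescence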
Numbers without * were called inactive; ? = inconclusive; nt = no result shown; + = active, no number.

SMILES	tim10-1 inh	tim23-1 inh	TIM10 inh	PfHsp90 set2	SKKanGAS inh	EBI2 block	tim23-1 conf	others
CCCOc1ccc(C(=O)Nc2ccc(N(C)C)cc2)cc1	-4	11	-5	4	3	35	nt
O=C(CSc1ccccc1)Nc1ccc2c(c1)OCCO2	-10	24	-9	-21	0	3	nt
CN(NS(=O)(=O)c1ccc(F)cc1)c1ncc(C(F)(F)F)cc1Cl	16	10	12	-29	4	6	nt
O=C(Nc1nc(-c2ccccc2)cs1)c1cccs1	34	53*	44*	6	3	-2	55*	TIM10 conf=5
COc1ccccc1N1CCN(C(=O)c2cc(-c3cccc(Cl)c3)on2)CC1	40	42	43*	-1	18	72*	nt	TIM10 conf=31*;EBI2 antag conf=34;EBI2 ag=-2;bGal counter=-10
CCC(C)Nc1ccc(NC(C)CC)cc1 (stereo not drawn)	38	80*	61*	+	nt	12	82*	TIM10 conf=69*
CC1(C)C(=O)NCCN1C(=O)CCC(=O)O	-8	-11	6	-35	1	-4	nt
O=C(CNC(=S)NC(=O)c1cccs1)c1ccccc1	37	63*	44*	17	-1	9	67*	TIM10 conf=-21
O=C(COc1ccc([N+](=O)[O-])cc1Cl)N1CCc2ccccc21	17	15	8	-40	nt	1	nt
COc1ccccc1C(=O)COC(=O)c1cc([N+](=O)[O-])ccc1N1CCOCC1	0	-18	-99	-120	-5	10	nt
Cc1ccc(O)c(N=Nc2nccs2)c1	26	72*	50*	112*	nt	6	71*	TIM10 conf=68*
O=C1C=C(c2ccc3[nH]ccc3c2)C[C@@H](c2ccc(Cl)cc2)C1	34	52*	27	-67	nt	64*	46*	EBI2 antag conf=34;EBI2 ag=0;bGal counter=4
S=C(NN=C(c1ccccc1)c1ccccn1)N(Cc1ccccn1)Cc1ccccn1	nt	nt	nt	?	nt	4	nt
COc1ccccc1-c1coc2cc(OC(=O)/C=C/c3ccccc3)ccc2c1=O	36	-8	7	-11	-5	-10	nt
CCC(=O)Nc1ccccc1Sc1ncnc2scc(-c3ccccc3)c12	32	57*	43*	-19	-3	12	50*	TIM10 conf=32*
CCOc1ccc(S(=O)(=O)N2CCN(C(=O)CCOc3ccccc3C)CC2)cc1	32	28	16	8	20	30	nt
O=Cc1cn(-c2ccccc2)nc1-c1cccc([N+](=O)[O-])c1	nt	nt	nt	nt	nt	6	nt
O=C(Nc1ccc2nc(-c3ccccc3)[nH]c2c1)c1cccs1	-22	59*	47*	-26	-6	4	69*	TIM10 conf=20
CCc1ccc(/C=C2\SC(N3CCCC3)=NC2=O)cc1	21	38	44*	-18	8	73*	nt	TIM10 conf=41*;EBI2 antag conf=40;EBI2 ag=1;bGal counter=9
COc1c(C)cc(Br)cc1C(=O)Nc1ccccc1N1CCN(C(=O)c2ccccc2)CC1	9	24	13	-52	38	40	nt
CCOC(=O)C1=CN(Cc2cccc(F)c2)S(=O)(=O)NC1c1ccc(Br)cc1F (stereo not drawn)	29	56*	19	-44	nt	18	46*
O=C(N/N=C/c1cc(Br)ccc1O)c1ccccc1Cl	36	79*	65*	-54	68*	29	69*	TIM10 conf=-34
O=[N+]([O-])/C=C/c1c(OCc2ccccc2)ccc2ccccc12	34	61*	73*	1	70*	6	47*	TIM10 conf=6

Compound activity deposited in PubChem BioAssay by several laboratories.
